Results from PubChem BioAssay (Tox21).
Activity calls are given as the source filed them. Calls come from the whole dose curve; as a rule, active = well fitted curve in the direction sought with a large enough effect in the repeat runs; inconclusive = weak or mixed curves; inactive = flat fitted curve, though single readings scatter.

How the values were obtained:
[1] = qHTS assay to test for compound auto fluorescence at 535 nm (green) in HEK293 cells (AID 720680)
[2] = qHTS assay to test for compound auto fluorescence at 460 nm (blue) in HEK293 cell free culture (AID 720681)
Summary of the method: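 Blue fluorescence (Ex 405/Em 460 nm, triamterene-equivalent) was read immediately after pin transfer of compound or DMSO into medium (DMEM, 10% FBS) without cells.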

[3] = qHTS assay to test for compound auto fluorescence at 535 nm (green) in HEK293 cell free culture (AID 720682)
Summary of the method: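 Intrinsic compound fluorescence is measured in culture medium containing 10% FBS, with excitation at 485 nm and detection at 535 nm, referenced to fluorescein.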

[4] = qHTS assay to test for compound auto fluorescence at 590 nm (red) in HEK293 cell free culture (AID 720683)
Summary of the method: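 Red-channel autofluorescence of compounds in culture medium (DMEM, 10% FBS), no cells, measured at 540/590 nm. Rose Bengal sodium is the reference fluorophore for equivalence.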

[5] = qHTS assay to test for compound auto fluorescence at 590 nm (red) in HepG2 cell free culture (AID 720684)
Summary of the method: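 Cell-free; medium MEM + 10% FBS; compound or DMSO added by pintool; read Ex 540/Em 590 nm; Rose Bengal sodium as red reference fluorophore.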

[6] = qHTS assay to test for compound auto fluorescence at 460 nm (blue) in HepG2 cell free culture (AID 720685)
Summary of the method: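 Cell-free plates of MEM plus 10% FBS received 23 nL compound or DMSO vehicle; blue-channel (405/460 nm) intensity scored against triamterene as reference fluorophore.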

[7] = qHTS assay to test for compound auto fluorescence at 535 nm (green) in HepG2 cell free culture (AID 720686)
[8] = qHTS assay to test for compound auto fluorescence at 460 nm (blue) in HepG2 cells (AID 720687)
Summary of the method: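 Blue-channel autofluorescence (Ex/Em 405/460 nm, triamterene-equivalent) was measured after 1 hr compound exposure at 37 C, 5% CO2. Cells were HepG2, plated overnight at 37 C in MEM plus 10% FBS.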

Measured: Potency

Oc1ccc(Cl)cc1C1CCCC1
inactive: all assays above

O=C1CCC/C=C\CCCCCCCCCC1
not listed: [8]
inactive: all other assays above

Oc1ccc(Cl)c2c1CCC2
inactive: all assays above

CC(C)=CCC/C(C)=C/CC/C(C)=C/CC/C(C)=C/CC1=C(C)C(=O)c2ccccc2C1=O
not listed: [8]
inactive: all other assays above

O=C(Cn1cnnn1)N[C@@H]1C(=O)N2C(C(=O)O)=C(CSc3nncs3)CS[C@H]12
inactive: all assays above

CN1CCN(c2ccccc2/C=C2\SCCN(c3ccc(Cl)c(Cl)c3)C2=O)CC1
inactive: all assays above

CCCC(CCC)C(=O)OC1C[C@H]2CC[C@@H](C1)[N+]2(C)C (stereo partly drawn)
inactive: all assays above

COC(=O)[C@H]1[C@H]2C[C@H]3c4[nH]c5ccccc5c4CCN3C[C@H]2CC[C@@H]1O
not listed: [8]
inactive: all other assays above

COc1cc2c(cc1OC)[C@@H](Cc1cc(OC)c(OC)c(OC)c1)[N+](C)(CCCOC(=O)CC/C=C/CCC(=O)OCCC[N+]1(C)CCc3cc(OC)c(OC)cc3[C@H]1Cc1cc(OC)c(OC)c(OC)c1)CC2 (stereo partly drawn)
not listed: [7] | [8]
inactive: all other assays above

Cc1cc(C(=O)NCCc2ccc(S(=O)(=O)NC(=O)NN3CCCCCC3)cc2)no1
not listed: [8]
inactive: all other assays above

c1ccc2occc2c1
inactive: all assays above

CC(=NCc1ccccc1)c1ccccc1O
not listed: [8]
inactive: all other assays above

NC(=O)CC[C@@H]1NC(=O)[C@H](Cc2ccccc2)NC(=O)[C@H](Cc2ccc(O)cc2)NC(=O)[C@@H](N)CSSC[C@@H](C(=O)N2CCC[C@H]2C(=O)N[C@@H](CCCN=C(N)N)C(=O)NCC(N)=O)NC(=O)[C@H](CC(N)=O)NC1=O
inactive: all assays above

NC(=O)c1cc[n+](CC2=C(C(=O)O)N3C(=O)[C@@H](NC(=O)C(c4ccccc4)S(=O)(=O)[O-])[C@H]3SC2)cc1 (stereo partly drawn)
not listed: [7] | [8]
inactive: all other assays above

OCl
inactive: all assays above

CC(C)OC(=O)Nc1ccc2nc(-c3cscn3)[nH]c2c1
inactive: all assays above

CC[C@H](C)C(=O)O[C@H]1CCC=C2C=C[C@H](C)[C@H](CC[C@@H]3C[C@@H](O)CC(=O)O3)[C@H]21
inactive: all assays above

Cc1cc(F)ccc1-c1cc(N2CC[C@@H](O)[C@H]2CO)ncc1N(C)C(=O)C(C)(C)c1cc(C(F)(F)F)cc(C(F)(F)F)c1
not listed: [8]
inactive: all other assays above

CCC(=O)OC(OP(=O)(CCCCc1ccccc1)CC(=O)N1C[C@H](C2CCCCC2)C[C@H]1C(=O)O)C(C)C (stereo partly drawn)
inactive: all assays above

CN1C(C(=O)Nc2ccccn2)C(=O)c2sc(Cl)cc2S1(=O)=O (stereo not drawn)
inactive: all assays above

NC(=S)NS(=O)(=O)c1ccc(N)cc1
inactive: all assays above

CN(C[C@@H](CC[N+]12CCC(C3CCCCC3)(CC1)CC2)c1ccc(Cl)c(Cl)c1)C(=O)c1cc(C(F)(F)F)cc(C(F)(F)F)c1
inactive: all assays above

O=C(O)C[C@H](O)C[C@H](O)/C=C/c1c(C2CC2)nc2ccccc2c1-c1ccc(F)cc1
inactive: all assays above

CO/N=C(\C(=O)N[C@@H]1C(=O)N2C(C(=O)[O-])=C(C[n+]3cccc4c3CCC4)CS[C@H]12)c1csc(N)n1
not listed: [8]
inactive: all other assays above

CC[C@H]1OC(=O)C[C@@H](O)[C@H](C)[C@@H](O[C@@H]2O[C@H](C)[C@@H](O[C@H]3C[C@@](C)(O)[C@@H](O)[C@H](C)O3)[C@H](N(C)C)[C@H]2O)[C@@H](CC=O)C[C@@H](C)C(=O)/C=C/C(C)=C/[C@@H]1CO[C@@H]1O[C@H](C)[C@@H](O)[C@@H](OC)[C@H]1OC
not listed: [8]
inactive: all other assays above
